Experimental data published in PubChem BioAssay (Tox21).
Results filed as inconclusive are left out. Entries that show only a call come without a potency. The source made the active and inactive calls. The call rests on the fitted dose curve; in most records, active means well fitted inhibition curve with a large enough effect in the repeat runs; inconclusive means weak or mixed curves; inactive means no such curve, though single readings can be large or run the other way.

Biological target: Cytochrome P450 2C19 (Homo sapiens) (UniProt P33261)
Test: Cytochrome P450 Family 2 Subfamily C Member 19 (CYP2C19) small molecule antagonists: luciferase reporter qHTS assay (AID 1671197); further: nearly all actives have a fitted effect of over 65% in size
Conditions: P450-Glo CYP2C19 enzyme, luciferin luminescence, 1 h; series mostly up to 115 µM
Excerpt: National Center for Advancing Translational Sciences [NCATS]
U.S. Environmental Protection Agency [EPA]
National Institutes of Environmental Health Sciences [NIEHS]
National Toxicology Program [NTP]
U.S. Food and Drug Administration [FDA]
Cytochrome P450 (CYP) enzymes are membrane-bound hemeproteins that play a key role in metabolism of drugs and xenobiotics. Evaluation of the effect of chemicals on CYP isozymes is useful to minimize the adverse drug reactions and toxicities in drug development process. Tox21 chemicals were tested for their effect on CYP enzyme activities by using P450-Glo (TM) screening systems (Promega Corporation, Madison, WI). These systems provide a luminescent method containing proluciferin substrates and are converted to luciferin products by CYP isozymes. The luciferin products formed are detected with a luciferin detection reagent, and the amount of light produced is proportional to CYP activity. P450-Glo (TM) CYP2C19 screening system (Catalog. No. V9880) was used to detect the compounds that interfere in CYP2C19 activity. The positive control compound used for CYP2C19 assay is ketoconazole (Sigma-Aldrich, St. Louis, MO).
Tox21 Assay Protocol Summary:
Two ul of enzyme-substrate mix was dispensed into medium binding white/solid 1536-well plates (Greiner Bio-One North America Inc., Monroe, NC) using a BioRaptr Flying Reagent Dispenser (FRD, Beckman Coulter, Brea, CA). Compounds dissolved in DMSO and positive control (ketoconazole) were transferred to the assay plates at 23 nl using a Pintool station (Wako, San Diego, CA). The assay plates were incubated at room temperature for 10 min. Then 2 ul of NADPH regeneration solution was added to each well of the assay plates using an FRD and incubated at 37C for 1 h. The reaction was stopped by adding 4 ul of detection reagent using an FRD and after 20 min incubation at room temperature the luminescence signal was measured using a ViewLux plate reader (Perkin Elmer, Shelton, CT). Data were expressed as relative luminescence units.
Potency means the concentration at half of the fitted maximal effect.

Chain of Cytochrome P450 2C19 (Homo sapiens) (P33261 whole entry, looked up): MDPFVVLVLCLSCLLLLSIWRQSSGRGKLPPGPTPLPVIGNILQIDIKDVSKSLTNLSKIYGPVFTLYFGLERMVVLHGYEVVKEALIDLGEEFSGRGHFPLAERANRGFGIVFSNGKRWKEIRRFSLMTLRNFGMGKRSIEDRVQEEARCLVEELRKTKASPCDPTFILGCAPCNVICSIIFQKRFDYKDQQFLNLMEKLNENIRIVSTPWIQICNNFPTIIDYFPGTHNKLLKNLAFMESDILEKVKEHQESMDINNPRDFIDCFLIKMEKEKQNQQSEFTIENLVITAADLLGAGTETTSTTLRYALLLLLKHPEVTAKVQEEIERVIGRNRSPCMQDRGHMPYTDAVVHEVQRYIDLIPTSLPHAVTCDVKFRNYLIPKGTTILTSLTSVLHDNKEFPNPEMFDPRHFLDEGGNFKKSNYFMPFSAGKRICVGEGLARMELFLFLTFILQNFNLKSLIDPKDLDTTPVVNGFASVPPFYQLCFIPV

SMILES | Potency
Cc1cccc(C)c1NC(=O)CN1CCCC1 | inactive
CC(=O)S[C@H](C(=O)N[C@H]1Cc2ccccc2[C@H]2CCC[C@@H](C(=O)O)N2C1=O)C(C)C | inactive
Cc1cc(C)c(C)c(O)c1 | inactive
CC(C)Cc1nccs1 | 40.7 µM (active)
CO[C@@H]1COCC[C@@H]1N[C@@H]1CC[C@@](C(=O)N2CCc3ncc(C(F)(F)F)cc3C2)(C(C)C)C1 | inactive
O=C(c1ccco1)N1CCNCC1 | inactive
Cc1cc(C)n(CO)n1 | inactive
CC(C)CCCCCOC(=O)CS | inactive
CCCCCCCCOCCCN | 2 µM (active)
CCOC(C)OCC | 69 µM (active)
CC(C)CC(C)(C)C | 20.8 µM (active)
CCCCCO | inactive
CC(=O)Oc1cccc2c1C(=O)c1c(OC(C)=O)cc(C(=O)O)cc1C2=O | inactive
O=[N+]([O-])c1cccc(I)c1 | inactive
CCCCC(CC)COCCC#N (stereo not given) | inactive
C[C@]12CCC(=O)C=C1[C@@H]1C[C@@H]1[C@H]1[C@@H]3[C@@H]4C[C@@H]4[C@@]4(CCC(=O)O4)[C@@]3(C)CC[C@@H]12 | 0.871 µM (active)
Cc1ccc(S(=O)(=O)NC(=O)NC2CCCC2)cc1 | inactive
Oc1ccc(Oc2ccccc2)cc1 | 26.8 µM (active)
COc1ccc(/C=C/c2cc(OC)cc(=O)o2)cc1 | 4.09 µM (active)
O=C(O)COCC(=O)O | inactive

SMILES | Potency
CCCCCCOC(=O)c1ccccc1 | inactive
O=C1C=CCCC1 | inactive
Cc1ccc(NC(=O)c2ccc(CN3CCN(C)CC3)cc2)cc1Nc1nccc(-c2cccnc2)n1 | inactive
CCc1cnc(C(=O)O)c(C(=O)O)c1 | inactive
CCCCCCCCCC(C)C=O (stereo not given) | inactive
CO[C@@H]1[C@@H](O[C@@H]2O[C@H](C)[C@@H](O[C@H]3C[C@@](C)(O)[C@@H](O)[C@H](C)O3)[C@H](N(C)C)[C@H]2O)[C@@H](CC=O)C[C@@H](C)[C@@H](O[C@@H]2CC[C@H](N(C)C)[C@@H](C)O2)/C=C/C=C/C[C@@H](C)OC(=O)C[C@H]1OC(C)=O | inactive
CCC(CC)C(=O)O | inactive
CCCCCCCCS | inactive
O=C(OCCOCCOCCOC(=O)c1ccccc1)c1ccccc1 | 20 µM (active)
c1ccc(CN(Cc2ccccc2)Cc2ccccc2)cc1 | 5.64 µM (active)
CC[C@H](NC(C)C)[C@H](O)c1ccc(O)c2[nH]c(=O)ccc12 | inactive
COC(=O)c1cc(Cl)ccc1[N+](=O)[O-] | 79.6 µM (active)
CCCC(=O)OCc1ccccc1 | inactive
C=CC(C)(O)CC/C=C(/C)CCC=C(C)C (stereo not given) | 10 µM (active)
CCCCCCCCCCCCCCCCC(=O)O | inactive
O=P(c1ccccc1)(c1ccccc1)c1ccccc1 | 5.64 µM (active)
CC(C)C[C@H](NC(=O)[C@H](Cc1ccccc1)NC(=O)c1cnccn1)B(O)O | 34.7 µM (active)
COc1ccnc2c1CCCCC2S(=O)c1nc2ccccc2[nH]1 (stereo not given) | 8.71 µM (active)
CCCC1CCOC(C)S1 (stereo not given) | inactive
NC(=O)c1ccccc1C(N)=O | 40.1 µM (active)
